Assay results taken from the supplement of paper PMC6555819.

The sequences below were run on VDR homodimer (NR concentration 270 nM) (assay: PBM binding z-score (relative to random genomic background probes); higher = stronger binding; sequences stand for … in GC…GCGATTGACAGCGTAGAATGAAGG).
In short: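 Random background probes are the reference for binding z-scores. These scores derive from regression-normalized fluorescence on custom Agilent 4×180K protein-binding microarrays incubated 1 h with ligand-free nuclear receptor dimers. Binding was detected with antibodies against each partner (one per run).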

Row | Sequence | PBM binding z-score
1 | TCTCCTAGGTCAACGATGGTCAGCTAATCTGCTA | 0.166
2 | GGAATGAGGGCATTCGAGTTGATAGCATGGCGAT | 3.8
3 | GGAACGAGGGCAAGTTGAGAGCAGAGTTTGATGG | 1.66
4 | TCTTGTAAATCAACAGGAGGTTAAGAAAGATCGA | 0.513
5 | CTACCAAGGTGAACAAGATCGTTGATTACTATTC | -0.0814
6 | ATCTGTAGGTAACAAGTTCAGTGAAAGAGAGGAC | 2.46
7 | CCGAGCAGGTTATGGGGCATTCAGGCAACGGTGA | -0.392
8 | GGAACGTGGGCAAGTTGATAGCAGAGTTTGATGG | 0.343
9 | TCGGGTAGGTTAGGGGCATTCAGAATGGCGTCGA | 1.79
10 | ACTGGGAGGACAAAGGTCAGAGCTACGCCAGTGA | 1.41
11 | CGTCCAAGGTCTATGCTAGGTCAGTGAAAGCATT | 0.404
12 | TCGAGAAGGTTACCAATGGGGCATTCAGCTTTCT | -0.528
13 | GCATATAGGTAATACAAGCTGAAAGTCCGATTGT | -0.000967
14 | TCTTGTAGATCAACAAGAGGTTAAGAAAGATCGA | -0.26
15 | ACTAGCAGGCCATGGGTCACTCAAGATTAGTCCG | -0.0856
16 | CGAACTAGGTAAGAACAGGACAGTGAAGGATGAT | -0.504
17 | ACTAGTTCGTCAGCTGAGGTCACACACAATTCGG | 4.73
18 | TAGCCTGGGTCATTGGGCCAGTATAGTACGCATC | 0.472
